High-throughput results as filed in PubChem.
Hits are enriched below; roughly 2.7% of the tested compounds scored in any of these assays.
H9c2 TAG inh = reduces triacylglycerol accumulation in H9c2 cells; inhibition, % at 12.5 µM; 0.66% of 230,000 active; Nile Red lipid (TAG) fluorescence; cells loaded with 200 µM oleic acid; AID 651582;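 active = pattern-corrected inhibition of lipid staining of at least 50% with the nuclear-stain viability signal not falling by more than 50%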;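 note: 0% = DMSO wells and 100% = triacsin C control wells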
aDG glyco act = increases alpha dystroglycan glycosylation | Pro5-aDG cells, alpha-DG glycosylation AlphaScreen (IIH6); 0% Pro5, 100% B10-LARGE cell signal | activation, % at 10 µM | 0.22% of 360,000 active;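 active = activation of at least 8% versus controls, or a plate z-score of at least 8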;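 note: Pro5 are CHO cells carrying HIG-tagged alpha-DG that lacks glycosylation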
MPTP inh = blocks calcium-induced mitochondrial swelling | isolated mouse mitochondria, Ca2+ swelling absorbance, 30 min | inhibition, % at 10 µM | 1.4% of 360,000 active;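 active = inhibition of 50% or more, scaled per plate between neutral and stimulator controls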;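 note: 0% = DMSO wells given calcium and 100% = 1 mM EGTA wells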
NadD block = inhibitors of Staphylococcus aureus NadD | purified NadD enzyme, colorimetric absorbance read-out | inhibition, % at 20 µM | 0.78% of 360,000 active | AID 602399; in the data active = inhibition above about 26%
Starred values were filed as active, the others as inactive; x = not tested or not shown.

SMILES	H9c2 TAG inh	aDG glyco act	MPTP inh	NadD block
O=C(CCN1C(=O)/C(=C\c2ccco2)SC1=S)Nc1ccc(C(=O)O)c(O)c1	x	0	-2	40*
COc1ccc2c(c1)c(=O)oc1cc(OCC(=O)N3CCc4ccccc4C3)ccc12	6	0	10	33*
C=C(C(=O)c1ccccc1)C(c1ccccc1)C(C)C(=O)c1ccccc1 (configuration not stated)	6	0	1	0
COC(=O)c1c(NC(=O)c2ccc([N+](=O)[O-])o2)sc2c1CCN(C(C)C)C2	59*	0	-1	-3
CC(C)CC(=O)Nc1ccc(F)c(Cl)c1	-6	0	13	-2
CCOC(=O)c1[nH]c(C)c(C(=O)N2CCc3ccccc32)c1C	56*	0	1	-10
CCc1cc2c(SCC(=O)N3CCN(C(=O)c4cccs4)CC3)ncnc2s1	-9	0	-2	-1
CC1(C(=O)NS(=O)(=O)c2ccc(Cl)cc2)CCN1C(=O)Cc1cccs1 (configuration not stated)	2	0	-1	-2
CCCC(=O)N1CCC1(C)C(=O)Nc1ccc(C)c(C)c1 (configuration not stated)	2	0	-2	-4
COc1ccc(NC(=O)CN2C(=O)/C(=C3\SC(=S)N(C4CCS(=O)(=O)C4)C3=O)c3ccccc32)cc1 (configuration not stated)	6	0	5	32*
COc1ccc(-c2c(C#N)c(N)nc(Sc3ccc(Cl)cc3)c2C#N)cc1	54*	0	14	9
CC(=O)C1C=CC(C)(C(=O)O)C2C=C(C)C(=O)C(C)(O)C12 (configuration not stated)	2	0	0	-1
CC(C)(C)NC(=O)C(c1ccc(-c2ccccc2)cc1)N(C[C@H]1CC[C@@H]([C@@H]2CC[C@H](CO)O2)O1)C(=O)c1cccc(Cl)c1 (some centres not stated)	34	0	-1	6
OC(COc1ccc(OCC(O)CN2CCCCC2)cc1)CN1CCCCC1 (configuration not stated)	12	0	0	-3
COc1cc(OC)c2c(O)c3c(c(-c4c5c(c(O)c6c(OC)cc(OC)cc46)CO[C@@H](C)[C@H]5O)c2c1)[C@H](O)[C@H](C)OC3	x	0	2	50*
CC(C)n1cc(CN2CCC(C(=O)Nc3cccc(-c4cccc(Cl)c4)c3)CC2)cn1	30	8.6*	0	-6
CCCCNC1=CC(=O)C(=O)c2ccccc21	24	6.9*	2	2
O=C(O)c1cc(N2N=C(C(F)(F)F)/C(=C/C=C/c3ccco3)C2=O)ccc1Cl	x	0	4	42*
CCOc1cc(CNCCc2ccc(S(N)(=O)=O)cc2)ccc1OCc1ccc(Cl)cc1	67*	-1	44	9
O=C(O)c1cc(O)c2c(c1)[C@H]([C@H]1c3cc(C(=O)O)cc(O)c3C(=O)c3c(O[C@@H]4O[C@H](CO)[C@@H](O)[C@H](O)[C@H]4O)cccc31)c1cccc(OC3O[C@H](CO)[C@@H](O)[C@H](O)[C@H]3O)c1C2=O (some centres not stated)	-13	0	-3	68*
O=C(NNC(=O)c1cc(-c2cccc(Br)c2)nc2ccccc12)c1csc(N2CCOCC2)n1	3	0	0	24
COc1ccc(-c2nc(N/N=C(\C)c3ccc(O)cc3)c3ccccc3n2)cc1	55*	0	9	10
COC(=O)c1cc(NC(=O)COC(=O)CN2C(=O)C3CC=CCC3C2=O)cc(C(=O)OC)c1 (configuration not stated)	-6	0	0	-2
CC(C)N=C(NS(=O)(=O)c1ccccc1)C(Cl)(Cl)Cl	52*	0	2	-3
CCOc1ccc(-n2cc(C(=O)N3CCC(C)CC3)c3cc(OC)c(OC)cc3c2=O)cc1	-48	7.5*	-4	1
SMILES	H9c2 TAG inh	aDG glyco act	MPTP inh	NadD block
CN(C(=O)c1ccc(NC(=O)C2CCCN(C(=O)OC(C)(C)C)C2)cc1)C1CC1 (configuration not stated)	9	0	1	-1
CCc1ccc(/C=C2/SC(=S)N(CC(=O)Nc3nc4ccccc4s3)C2=O)cc1	11	1	0	50*
CC1(C)C(/C=C/C=C/C=C/C=C2\N(CCCCS(=O)(=O)O)c3ccc4ccccc4c3C2(C)C)=[N+](CCCCS(=O)(=O)[O-])c2ccc3ccccc3c21	23	0	-6	67*
COc1cc(/C=C2\C(=N)N3N=C(S(C)(=O)=O)SC3=NC2=O)ccc1OCCOc1ccc(C)cc1	x	0	6	33*
COc1ccccc1OCC(=O)NCCC1=CCCCC1	x	0	-1	4
CCC(=O)OCCNc1cc(Sc2nccn2C)c2nonc2c1[N+](=O)[O-]	69*	0	0	4
CC1=C(C(=O)N(C)C)CC(CC(=O)NC2CCCCC2)C(=O)N1Cc1ccccc1 (configuration not stated)	-4	1	-1	2
O=C(Nc1nnc([C@@H]2C[C@H](O)[C@@H](CO)O2)s1)Nc1ccc(F)cc1F	-1	0	0	-4
COc1cccc(/C=N/NC(=O)c2oc3nc(-c4ccccc4)cc(-c4ccco4)c3c2N)c1	3	0	0	9
CCc1ccc(/C=C2/SC(=S)N(CCC(=O)Nc3ccc(C(=O)O)cc3)C2=O)cc1	-1	0	2	40*
Cc1ccc(N=Nc2ccc(O)c(P(=O)(c3ccccc3)c3ccccc3)c2)cc1	0	0	23	34*
COc1ccc(NS(=O)(=O)c2cc(NC(=O)CCNC(C)=O)ccc2N2CCCCC2)cc1	14	0	-1	0
O=C(CNc1ccc2ccccc2c1)N/N=C/c1ccc([N+](=O)[O-])o1	11	9.8*	4	14
